Laboratory results as given in the supplement of paper PMC8728848.
The entries come from a sample that favours the strongest signals as a whole.

Tests used:
Assay in all cases: glycan array binding signal (z-score within array); higher = stronger binding
Settings in all cases: glycan notation: IUPAC condensed, linker removed
[1] = biological target: Fuc(a1-2)Gal(b1-4)Fuc(a1-3)]GlcNAc(b1-2)Man(a1-3)[Fuc(a1-2)Gal(b1-4)[Fuc(a1-3)]GlcNAc(b1-2)Man(a1-6)]Man(b1-4)GlcNAc(b1-4)GlcNAc
Outline: (§1)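 Glycan array binding is given as a within-array Z-score, which can be read as non-binding when negative. The arrays, 3228 of them, came from the Consortium for Functional Glycomics database and were retained only where the protein sequence was available. Z-scores were averaged across arrays of the same protein sequence at different concentrations or buffers and across linkers.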

[2] = biological target: Fuc(a1-2)Gal(b1-4)GlcNAc(b1-3)[Fuc(a1-2)Gal(b1-4)GlcNAc(b1-6)]GalNAc
Outline: as §1

[3] = biological target: Fuc(a1-2)Gal6S(b1-3)GlcNAc6S
Outline: as §1

[4] = biological target: Fuc(a1-2)[Gal(a1-3)]Gal(b1-3)GlcNAc(b1-2)Man(a1-3)[Fuc(a1-2)[Gal(a1-3)]Gal(b1-3)GlcNAc(b1-2)Man(a1-6)]Man(b1-4)GlcNAc(b1-4)GlcNAc
Outline: as §1

[5] = biological target: Fuc(a1-2)[Gal(a1-3)]Gal(b1-4)GlcNAc(b1-6)GalNAc
Outline: as §1

[6] = biological target: Fuc(a1-2)[GalNAc(a1-3)]Gal(b1-4)GlcNAc(b1-6)GalNAc
Outline: as §1

[7] = biological target: Fuc(a1-2)[GalNAc(a1-3)]Gal(b1-4)[Fuc(a1-3)]GlcNAc
Outline: as §1

[8] = biological target: Fuc(a1-3)[Gal(b1-4)]GlcNAc(b1-2)Man
Outline: as §1

[9] = biological target: Fuc(a1-3)[Gal(b1-4)]GlcNAc(b1-3)Gal(b1-4)[Fuc(a1-3)]GlcNAc
Outline: as §1

[10] = biological target: Fuc(b1-3)GlcNAc
Outline: as §1

[11] = biological target: Gal(a1-3)Gal(b1-4)Glc
Outline: as §1

[12] = biological target: Gal(a1-3)Gal(b1-4)GlcNAc(b1-3)GalNAc
Outline: as §1

[13] = biological target: Gal(a1-3)GalNAc
Outline: as §1

[14] = biological target: Gal(a1-4)GlcNAc
Outline: as §1

[15] = biological target: Gal(b1-3)GlcNAc(b1-3)Gal(b1-4)GlcNAc
Outline: as §1

[16] = biological target: Gal(b1-3)GlcNAc(b1-3)Gal(b1-4)[Fuc(a1-3)]GlcNAc(b1-6)[Gal(b1-3)GlcNAc(b1-3)]Gal(b1-4)Glc
Outline: as §1

[17] = biological target: Gal(b1-3)GlcNAc(b1-3)GalNAc
Outline: as §1

[18] = biological target: Gal(b1-4)GlcNAc(b1-2)Man(a1-3)[Gal(b1-4)GlcNAc(b1-2)Man(a1-6)][GlcNAc(b1-4)]Man(b1-4)GlcNAc(b1-4)[Fuc(a1-6)]GlcNAc
Outline: as §1

[19] = biological target: Gal(b1-4)GlcNAc(b1-3)Gal(b1-4)GlcNAc(b1-3)Gal(b1-4)GlcNAc(b1-2)Man(a1-3)[Gal(b1-4)GlcNAc(b1-3)Gal(b1-4)GlcNAc(b1-3)Gal(b1-4)GlcNAc(b1-2)Man(a1-6)]Man(b1-4)GlcNAc(b1-4)GlcNAc
Outline: as §1

[20] = biological target: Gal(b1-4)GlcNAc(b1-3)Gal(b1-4)GlcNAc(b1-3)[Gal(b1-4)GlcNAc(b1-3)Gal(b1-4)GlcNAc(b1-6)]GalNAc
Outline: as §1

[21] = biological target: Gal(b1-4)GlcNAc(b1-3)Gal(b1-4)GlcNAc(b1-6)[Gal(b1-3)]GalNAc
Outline: as §1

[22] = biological target: Gal(b1-4)GlcNAc(b1-3)Gal(b1-4)[Fuc(a1-3)]GlcNAc(b1-3)Gal(b1-4)[Fuc(a1-3)]GlcNAc
Outline: as §1

[23] = biological target: Gal(b1-4)GlcNAc(b1-6)GalNAc
Outline: as §1

[24] = biological target: Gal6S(b1-4)Glc6S
Outline: as §1

[25] = biological target: Gal6S(b1-4)GlcNAc6S
Outline: as §1

[26] = biological target: GalNAc(b1-4)GlcNAc(b1-2)Man(a1-3)[GalNAc(b1-4)GlcNAc(b1-2)Man(a1-6)]Man(b1-4)GlcNAc(b1-4)GlcNAc
Outline: as §1

[27] = biological target: GlcA(b1-3)GlcNAc
Outline: as §1

[28] = biological target: GlcNAc(a1-4)Gal(b1-4)GlcNAc
Outline: as §1

[29] = biological target: GlcNAc(b1-2)Gal(b1-3)GalNAc
Outline: as §1

[30] = biological target: GlcNAc(b1-6)Gal(b1-4)GlcNAc
Outline: as §1

[31] = biological target: Man(a1-2)Man(a1-2)Man(a1-6)[Man(a1-3)]Man
Outline: as §1

[32] = biological target: Man(a1-3)[Man(a1-6)]Man(a1-6)[Man(a1-3)]Man
Outline: as §1

[33] = biological target: Neu5Ac(a2-3)Gal(b1-3)GlcNAc(b1-3)Gal(b1-3)GlcNAc
Outline: as §1

[34] = biological target: Neu5Ac(a2-3)Gal(b1-3)GlcNAc(b1-3)Gal(b1-4)GlcNAc
Outline: as §1

[35] = biological target: Neu5Ac(a2-3)Gal(b1-3)[Neu5Ac(a2-6)]GlcNAc(b1-3)[Fuc(a1-3)[Gal(b1-4)]GlcNAc(b1-6)]Gal(b1-4)Glc
Outline: as §1

[36] = biological target: Neu5Ac(a2-3)Gal(b1-4)GlcNAc(b1-2)Man
Outline: as §1

[37] = biological target: Neu5Ac(a2-3)Gal(b1-4)GlcNAc(b1-3)Gal(b1-4)GlcNAc(b1-3)GalNAc
Outline: as §1

[38] = biological target: Neu5Ac(a2-3)Gal(b1-4)GlcNAc(b1-3)[Neu5Ac(a2-3)Gal(b1-4)GlcNAc(b1-6)]GalNAc
Outline: as §1

[39] = biological target: Neu5Ac(a2-3)Gal(b1-4)[Fuc(a1-3)]GlcNAc(b1-3)GalNAc
Outline: as §1

[40] = biological target: Neu5Ac(a2-6)Gal(b1-4)GlcNAc(b1-2)Man
Outline: as §1

[41] = biological target: Neu5Ac(a2-6)Gal(b1-4)GlcNAc(b1-2)Man(a1-3)[Gal(b1-4)GlcNAc(b1-2)Man(a1-6)]Man(b1-4)GlcNAc(b1-4)GlcNAc
Outline: as §1

[42] = biological target: Neu5Ac(a2-6)Gal(b1-4)GlcNAc(b1-3)Gal(b1-4)GlcNAc
Outline: as §1

[43] = biological target: Neu5Ac(a2-6)Gal(b1-4)GlcNAc(b1-3)Gal(b1-4)GlcNAc(b1-2)Man(a1-3)[Neu5Ac(a2-6)Gal(b1-4)GlcNAc(b1-3)Gal(b1-4)GlcNAc(b1-2)Man(a1-6)]GalNAc
Outline: as §1

[44] = biological target: Neu5Ac(a2-6)Gal(b1-4)GlcNAc(b1-3)Gal(b1-4)GlcNAc(b1-3)Gal(b1-4)GlcNAc(b1-2)Man(a1-3)[Neu5Ac(a2-6)Gal(b1-4)GlcNAc(b1-3)Gal(b1-4)GlcNAc(b1-3)Gal(b1-4)GlcNAc(b1-2)Man(a1-6)]GalNAc
Outline: as §1

[45] = biological target: Neu5Ac(a2-6)Gal(b1-4)GlcNAc(b1-3)Gal(b1-4)[Fuc(a1-3)]GlcNAc(b1-3)Gal(b1-4)[Fuc(a1-3)]GlcNAc
Outline: as §1

[46] = biological target: Neu5Ac9Ac(a2-3)Gal(b1-3)GlcNAc
Outline: as §1

B1: Epa21 (Candida glabrata) (protein)
chain: MGSSHHHHHHSSGLVPRGSHMASTPNIESHPQGCSPVDTSGIKPGLKMDLYRFPITPPGTGCWSWDWLTVTPDFPRSGYWKWPKIAEVDGVVGPLHLDSGHPTCDPLTSVLPHGFNYLQSITTTNFTMVLHGYFVPKQSGKYTFEFKADDALLLNLGAGNAFSCCDYNNSQYNQGEYLAYAIWSKNNQTATLYLEKGIYYPIRVFYHNRCCGAYMDVVYYFNDSPIPNRDFSGLLFSIPDSDSCDANI
- glycan array binding signal (z-score) [1]: 2.49
- glycan array binding signal (z-score) [2]: -0.296
- glycan array binding signal (z-score) [3]: 4.29
- glycan array binding signal (z-score) [4]: -0.507
- glycan array binding signal (z-score) [5]: -0.214
- glycan array binding signal (z-score) [6]: -0.634
- glycan array binding signal (z-score) [7]: -0.093
- glycan array binding signal (z-score) [8]: -0.558
- glycan array binding signal (z-score) [9]: 0.064
- glycan array binding signal (z-score) [10]: -1.01
- glycan array binding signal (z-score) [11]: -0.176
- glycan array binding signal (z-score) [12]: 1.03
- glycan array binding signal (z-score) [13]: -0.135
- glycan array binding signal (z-score) [14]: 4.26
- glycan array binding signal (z-score) [15]: -0.56
- glycan array binding signal (z-score) [16]: -0.438
- glycan array binding signal (z-score) [17]: -0.317
- glycan array binding signal (z-score) [18]: -0.687
- glycan array binding signal (z-score) [19]: 2.55
- glycan array binding signal (z-score) [20]: 1.89
- glycan array binding signal (z-score) [21]: 2.73
- glycan array binding signal (z-score) [22]: -0.493
- glycan array binding signal (z-score) [23]: -0.047
- glycan array binding signal (z-score) [24]: 2.89
- glycan array binding signal (z-score) [25]: 3.19
- glycan array binding signal (z-score) [26]: 0.288
- glycan array binding signal (z-score) [27]: 0.14
- glycan array binding signal (z-score) [28]: -0.35
- glycan array binding signal (z-score) [29]: -0.466
- glycan array binding signal (z-score) [30]: 0.013
- glycan array binding signal (z-score) [31]: -0.531
- glycan array binding signal (z-score) [32]: -0.026
- glycan array binding signal (z-score) [33]: -0.487
- glycan array binding signal (z-score) [34]: -0.39
- glycan array binding signal (z-score) [35]: -0.237
- glycan array binding signal (z-score) [36]: 2.68
- glycan array binding signal (z-score) [37]: 3.03
- glycan array binding signal (z-score) [38]: 0.888
- glycan array binding signal (z-score) [39]: 1.87
- glycan array binding signal (z-score) [40]: -0.212
- glycan array binding signal (z-score) [41]: -0.438
- glycan array binding signal (z-score) [42]: -0.589
- glycan array binding signal (z-score) [43]: 2.55
- glycan array binding signal (z-score) [44]: 5.42
- glycan array binding signal (z-score) [45]: -0.189
- glycan array binding signal (z-score) [46]: -0.318
